Data on eight compounds can be found in PubChem BioAssay (NCI).

The panel holds about 83,000 compounds, 20% with a hit somewhere; the sample as a whole holds those more often.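 Activity criterion: percent growth below 10, measured after cells in 96-well plates were exposed to a single compound concentration for 48 hours.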 A number with no mark means an inactive call. The source made the active and inactive calls.

Among the test systems are DU-145 prostate; K-562 leukemia; MALME-3M melanoma; MDA-MB-231 breast; RXF 393 renal; SF-268 CNS; SF-295 CNS; SF-539 CNS; UACC-257 melanoma; M14 melanoma; HCT-15 colon; SNB-75 CNS; SNB-19 CNS; U251 CNS; PC-3 prostate; SK-MEL-5 melanoma; UACC-62 melanoma; LOX IMVI melanoma; SK-MEL-28 melanoma.
Test in all cases: NCI-60 one-dose screen, 48 h (100 = growth as untreated, 0 = no growth, -100 = all killed)
Settings in all cases: 10 µM unless noted

As for `Nc1cnc(C(=O)NNc2nc3cc(F)ccc3n3cccc23)cn1`, the growth is 37.8% with DU-145 prostate; 23.7% in the experiment on K-562 leukemia; 59.9% in the experiment with MALME-3M melanoma; 35.9% in the experiment on MDA-MB-231 breast; 70.6% with RXF 393 renal; 36% in the experiment on SF-268 CNS. The growth in the experiment with SF-295 CNS was 12.7%; with SF-539 CNS, 33.9%; in the experiment with UACC-257 melanoma, 50.9%; with M14 melanoma, 23.3%; in the experiment with HCT-15 colon it was 24.8%; with SNB-75 CNS it was 87.2%. Moreover, the growth in the experiment with SNB-19 CNS is 36.1%; in the experiment on U251 CNS, 36.7%; in the experiment on PC-3 prostate, 47.2%; in the experiment with SK-MEL-5 melanoma it was 34.5%; in the experiment with UACC-62 melanoma it was 22.7%; in the experiment with LOX IMVI melanoma, 22%. Besides, the growth in the experiment on SK-MEL-28 melanoma is 40%.

As for `Fc1cccc(Oc2ccc(Nc3ncnc4ccc(OCCCN5CCOCC5)cc34)cc2Cl)c1`, the growth with DU-145 prostate was 52.5%; in the experiment on K-562 leukemia it was 3.55% (active); in the experiment on MALME-3M melanoma, 24.6%; with MDA-MB-231 breast, 61.4%; with RXF 393 renal it was 55.5%; with SF-268 CNS, 54.4%. In addition, the growth is 82.7% in the experiment on SF-295 CNS; 88.1% in the experiment on SF-539 CNS; 12.5% with UACC-257 melanoma; -44% (active) in the experiment with M14 melanoma; 10.8% with HCT-15 colon; 77.2% in the experiment on SNB-75 CNS. Further, the growth with SNB-19 CNS is 63.3%; in the experiment with U251 CNS, 47.4%; with PC-3 prostate it was 63.8%; in the experiment on SK-MEL-5 melanoma, 32.3%; in the experiment on UACC-62 melanoma, 71.6%; in the experiment with LOX IMVI melanoma, 21.6%. Moreover, the growth in the experiment with SK-MEL-28 melanoma is 68.4%.

With `CC(C)=CC(=O)OCC(=O)O[C@@H]1C[C@]2(C(C)C)O[C@@]1(C)[C@@H]1CC[C@@H](C)[C@H]1[C@@H]2OC(=O)/C=C/c1ccccc1`, the growth with DU-145 prostate was 96.8%; in the experiment with K-562 leukemia it was 60.7%; in the experiment on MALME-3M melanoma, 99.8%; with MDA-MB-231 breast, 90.9%; with RXF 393 renal, 1.65% (active); in the experiment on SF-268 CNS, 62.3%. Further, the growth is 95.4% with SF-295 CNS; 104% in the experiment with SF-539 CNS; 86.8% in the experiment on UACC-257 melanoma; 88.1% in the experiment on M14 melanoma; 86.8% with HCT-15 colon; 88.7% in the experiment on SNB-75 CNS. Further, the growth in the experiment with SNB-19 CNS is 99.3%; in the experiment with U251 CNS it was 81.8%; with PC-3 prostate, 63.7%; in the experiment with SK-MEL-5 melanoma, 90.5%; with UACC-62 melanoma it was 78.5%; with LOX IMVI melanoma, 86.9%. Moreover, the growth in the experiment with SK-MEL-28 melanoma is 103%.

Regarding `CCCC/C(CC)=N\NS(=O)(=O)c1ccc([N+](=O)[O-])cc1`, the growth is 97.2% in the experiment with DU-145 prostate; 95% with K-562 leukemia; 101% in the experiment on MALME-3M melanoma; 96.2% with MDA-MB-231 breast; 110% in the experiment with RXF 393 renal; 100% with SF-268 CNS. In addition, the growth was 108% with SF-295 CNS; 101% with SF-539 CNS; 88.7% with UACC-257 melanoma; 101% in the experiment with M14 melanoma; 107% in the experiment with HCT-15 colon; 90.4% in the experiment on SNB-75 CNS. Further, the growth with SNB-19 CNS was 95.2%; in the experiment with U251 CNS it was 88.6%; with PC-3 prostate, 84.5%; with SK-MEL-5 melanoma it was 98.2%; in the experiment with UACC-62 melanoma it was 98.5%; with LOX IMVI melanoma, 94.2%. Also, in the experiment on SK-MEL-28 melanoma, the growth is 108%.

Turning to `COc1cc(NS(=O)(=O)c2ccc(-c3cnc(C4CC4)o3)cc2)ccc1F`, the growth is 23% with DU-145 prostate; 12.2% in the experiment with K-562 leukemia; 55.8% with MALME-3M melanoma; 24.2% in the experiment with MDA-MB-231 breast; 12.4% in the experiment on RXF 393 renal; 55.7% in the experiment with SF-268 CNS. Further, the growth with SF-295 CNS is 15.6%; with SF-539 CNS it was 1.5% (active); with UACC-257 melanoma it was 69%; with M14 melanoma it was 19%; in the experiment with HCT-15 colon, 20.9%; in the experiment on SNB-75 CNS, -15.8% (active). Moreover, the growth is 25.6% in the experiment with SNB-19 CNS; 22.1% in the experiment on U251 CNS; 33.9% in the experiment on PC-3 prostate; 15.5% in the experiment with SK-MEL-5 melanoma; 31.6% with UACC-62 melanoma; 35% in the experiment on LOX IMVI melanoma. In addition, the growth in the experiment on SK-MEL-28 melanoma is 65.2%.

Take `CCn1cc(C(=O)NNC(=S)Nc2ccc(C)cc2)c(=O)c2ccc(C)nc21`: the growth with DU-145 prostate is 108%; in the experiment on K-562 leukemia it was 99%; in the experiment on MALME-3M melanoma it was 103%; in the experiment with MDA-MB-231 breast it was 93.5%; in the experiment on RXF 393 renal, 104%; in the experiment on SF-268 CNS, 103%. The growth with SF-295 CNS was 102%; with SF-539 CNS it was 102%; in the experiment on UACC-257 melanoma, 94%; in the experiment on M14 melanoma, 113%; in the experiment with HCT-15 colon, 103%; in the experiment with SNB-75 CNS, 97.3%. For the same compound, the growth is 102% with SNB-19 CNS; 93.9% in the experiment with U251 CNS; 90.2% with PC-3 prostate; 101% in the experiment with SK-MEL-5 melanoma; 91.3% in the experiment on UACC-62 melanoma; 95.1% with LOX IMVI melanoma. The growth in the experiment on SK-MEL-28 melanoma was 105%.

Regarding `O=C(/C=C/c1cn(-c2ccccc2)nc1-c1ccc(Cl)cc1)c1ccc(F)cc1`, the growth in the experiment on DU-145 prostate is 88.7%; in the experiment with K-562 leukemia, 57.7%; with MALME-3M melanoma, 87.5%; in the experiment with MDA-MB-231 breast, 65.6%; with RXF 393 renal it was 100%; in the experiment with SF-268 CNS, 83.4%. In addition, the growth in the experiment on SF-295 CNS was 172%; in the experiment on SF-539 CNS, 96.6%; with UACC-257 melanoma, 104%; in the experiment with M14 melanoma, 79.3%; in the experiment with HCT-15 colon, 58.8%; in the experiment with SNB-75 CNS it was 74.6%. Also, the growth in the experiment with SNB-19 CNS was 76.1%; in the experiment with U251 CNS, 76.6%; with PC-3 prostate, 67.6%; in the experiment on SK-MEL-5 melanoma, 86%; in the experiment with UACC-62 melanoma, 59%; in the experiment on LOX IMVI melanoma, 68.7%. The growth in the experiment with SK-MEL-28 melanoma is 106%.

Take `N=C(N)c1ccc(-c2ccc(-c3ccccc3)o2)cc1`: the growth in the experiment on DU-145 prostate was -11.2% (active); in the experiment on K-562 leukemia, -33.2% (active); in the experiment on MALME-3M melanoma, -81.5% (active); in the experiment with MDA-MB-231 breast, -58.2% (active); in the experiment with RXF 393 renal it was -76.3% (active); in the experiment with SF-268 CNS, -31.1% (active). In addition, the growth with SF-295 CNS is -70.4% (active); in the experiment with SF-539 CNS, -83.7% (active); in the experiment on UACC-257 melanoma, -72.4% (active); with M14 melanoma, -91.3% (active); in the experiment with HCT-15 colon, -62.1% (active); in the experiment with SNB-75 CNS, 19.8%. The growth with SNB-19 CNS was -16.9% (active); with U251 CNS, -77.7% (active); with SK-MEL-5 melanoma, -80.6% (active); in the experiment with UACC-62 melanoma it was -70% (active); with LOX IMVI melanoma it was -89.8% (active); in the experiment on SK-MEL-28 melanoma, -61.1% (active).
